From PubChem BioAssay (NCATS)
Inconclusive results are not listed. Active and inactive are the calls of the source. Unless noted, calls come from the whole dose curve; as a rule, active = well fitted curve in either direction with a large enough effect (not every such curve was filed as active); inconclusive = small, poorly fitted or top-dose-only effect, or another doubt; inactive = flat fitted curve, though single readings scatter.

Key:
[1] = AP1 Signaling Pathway (AID 357); settings: ME-180 AP-1-bla reporter, EGF-induced, beta-lactamase ratio, 5 h; at 17.2 µM (top of the series) unless noted; note: % is set by controls: 0 for no effect and ±100 for the full control effect
Method in brief: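 ME-180 cells with beta-lactamase reporter under AP-1 response element, stimulated with EC50 EGF; compounds tested in titration series, 5 h at 37 °C. CCF4 substrate added 2.5 h at room temperature; 460/530 nm emission ratio gave %activity and AC50.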

[2] = NFAT Signaling Pathway (AID 444); settings: Jurkat NFAT-bla M1, carbachol, beta-lactamase ratio, 5 h; at 17.2 µM (top of the series) unless noted;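 note: carbachol stimulus at about its EC50 of 1 µM final; % is set by controls: 0 for no effect and ±100 for the full control effect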
Method in brief: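 Jurkat cells carrying an NFAT-driven β-lactamase reporter and co-transfected muscarinic M1 receptor were treated with compound plus carbachol (1 uM final, an EC50 level) for 5 h at 37 °C. CCF4 loading followed for 1 h at RT; 460/530 nm ratio gave %activity.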

[3] = Stat Signaling Pathway (AID 446); settings: ME-180 (cervical carcinoma) SIE beta-lactamase reporter, IL-6 stimulated, 5 h; at 17.2 µM (top of the series) unless noted;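 note: ME-180 cervical cancer cells given 40 pM IL-6 alongside compound; SIE-controlled beta-lactamase reporter measured as 460/530 nm FRET emission ratio; % is set by controls: 0 for no effect and ±100 for the full control effect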
Method in brief: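 Emission at 460 and 530 nm (excitation 405 nm) reports SIE-controlled beta-lactamase in ME-180 cells. Cells received compound with 40 pM IL-6 for 5 hrs at 37 C; data scaled between 300 pM IL-6 and 125 nM JAK-inhibitor controls.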

[4] = target: Glucocorticoid receptor (Homo sapiens) (UniProt P04150); assay: GR-GFP Redistribution (AID 450;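 active = compounds whose dose series gives a full or clear partial fitted curve of increased nuclear translocation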; note: potency is the fitted concentration of half-maximal effect); settings: U2OS GR-GFP nuclear translocation, laser cytometry, 2 h; series mostly up to 20.6 µM
Glucocorticoid receptor (Homo sapiens), sequence (P04150 whole entry, looked up): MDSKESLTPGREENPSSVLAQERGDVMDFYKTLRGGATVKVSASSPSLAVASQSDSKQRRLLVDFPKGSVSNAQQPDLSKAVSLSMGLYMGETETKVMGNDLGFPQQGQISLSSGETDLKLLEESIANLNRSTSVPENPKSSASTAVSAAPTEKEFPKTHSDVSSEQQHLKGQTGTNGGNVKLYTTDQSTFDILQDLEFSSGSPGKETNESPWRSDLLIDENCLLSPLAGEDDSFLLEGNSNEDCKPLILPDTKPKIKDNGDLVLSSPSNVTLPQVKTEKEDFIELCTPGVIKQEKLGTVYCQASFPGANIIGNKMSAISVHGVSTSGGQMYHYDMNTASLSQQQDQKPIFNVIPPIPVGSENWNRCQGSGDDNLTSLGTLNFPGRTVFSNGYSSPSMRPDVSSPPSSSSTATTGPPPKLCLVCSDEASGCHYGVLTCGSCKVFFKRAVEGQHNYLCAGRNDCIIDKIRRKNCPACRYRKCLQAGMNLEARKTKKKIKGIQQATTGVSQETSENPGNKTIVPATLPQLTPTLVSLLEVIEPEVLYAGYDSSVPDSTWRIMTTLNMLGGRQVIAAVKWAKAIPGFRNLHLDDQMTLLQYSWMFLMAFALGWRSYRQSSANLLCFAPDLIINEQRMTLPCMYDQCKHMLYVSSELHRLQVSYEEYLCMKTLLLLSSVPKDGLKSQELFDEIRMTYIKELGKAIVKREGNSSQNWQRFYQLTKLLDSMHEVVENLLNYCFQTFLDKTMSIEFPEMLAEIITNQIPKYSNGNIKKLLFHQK

Compound	activity change, negative = inhibition [1]	activity change, negative = inhibition [2]	activity, negative = inhibition [3]	Potency [4]
Cn1nccc1C(=O)Nc1ccccc1C(=O)O	-2.42% (inactive)	5.13% (inactive)	4.71% (inactive)	> 20.6 µM (inactive)
CC(=O)[C@@]1(O)CC[C@H]2[C@@H]3CCC4=CC(=O)CC[C@]4(C)[C@H]3[C@@H](O)C[C@@]21C	3.13% (inactive)	-20.8% (inactive)	4.29% (inactive)	0.0133 µM (active)
CCCCOc1ccc(C(=O)Nn2cnnc2)cc1	15.5% (inactive)	4.61% (inactive)	8.41% (inactive)	> 20.6 µM (inactive)
CC(=O)Nc1n[nH]c(S(=O)(=O)Cc2ccc(Cl)cc2Cl)n1	-2.5% (inactive)	4.1% (inactive)	3.27% (inactive)	> 20.6 µM (inactive)
CCOc1ccc(C2C(C(=O)c3ccc(C)o3)=C(O)C(=O)N2CCN2CCOCC2)cc1OC (centres undefined)	0.475% (inactive)	4.63% (inactive)	0.944% (inactive)	> 20.6 µM (inactive)
Cc1ccc(-n2[nH]c(C)c(C=Nc3cc(C)ccn3)c2=O)cc1	2.52% (inactive)	-2.28% (inactive)	4.82% (inactive)	> 20.6 µM (inactive)
COC(=O)C(NC(=O)c1ccc(F)cc1)(Nc1nc(C)cs1)C(F)(F)F (centres undefined)	-0.49% (inactive)	-21.1% (inactive)	-10.7% (inactive)	> 20.6 µM (inactive)
Cc1cc(OCC(=O)Nc2ccc3oc(-c4ccncc4)nc3c2)ccc1Cl	-4.67% (inactive)	16.6% (inactive)	3.21% (inactive)	> 20.6 µM (inactive)
CC(C)C1Cc2c(sc3c2c(=O)n(Cc2ccccc2)c2nncn32)CO1 (centres undefined)	-0.408% (inactive)	-11.6% (inactive)	-3.52% (inactive)	> 20.6 µM (inactive)
Cn1ncc(N=Cc2ccccc2)c1C(N)=O	5.51% (inactive)	6.04% (inactive)	5.52% (inactive)	> 20.6 µM (inactive)
Cc1cc(C(F)(F)F)nn1CC(=O)NCC1CCCO1 (centres undefined)	3.74% (inactive)	-11% (inactive)	3.03% (inactive)	> 20.6 µM (inactive)
Cc1ccc(C)c(OCc2nnc(NC(=O)c3ccco3)s2)c1	-0.273% (inactive)	9.32% (inactive)	-9.58% (inactive)	> 20.6 µM (inactive)
CCOC(=O)c1[nH]c2ccc(OC)cc2c1C	-0.35% (inactive)	-6.84% (inactive)	6% (inactive)	> 20.6 µM (inactive)
COc1ccc(-c2cc3nc4n(c(=O)c3s2)CCOC4)cc1	18.4% (inactive)	-10.1% (inactive)	0.631% (inactive)	> 20.6 µM (inactive)
Cc1ccc(N(Cc2cc3ccccc3[nH]c2=O)C(=O)c2ccco2)c(C)c1	-26.3% (inactive)	25.5% (inactive)	-13% (inactive)	> 20.6 µM (inactive)
O=C(CC(c1ccc(F)cc1)c1ccco1)N1CCCC1 (centres undefined)	-6.27% (inactive)	-22.2% (inactive)	-1.51% (inactive)	> 20.6 µM (inactive)
CCCCCSc1nc(C)c(CC(=O)O)c(=O)[nH]1	-1.76% (inactive)	15.5% (inactive)	12.4% (inactive)	> 20.6 µM (inactive)
COCCCNC(=O)C(C#N)c1nc2ccccc2nc1N1CCCC1 (centres undefined)	5.84% (inactive)	8.15% (inactive)	20.8% (inactive)	> 20.6 µM (inactive)
COc1ccc(/C(O)=C2\C(=O)C(=O)N(CCN(C)C)C2c2cccc(OC)c2OC)cc1 (centres undefined)	10.8% (inactive)	-5.32% (inactive)	11.6% (inactive)	> 20.6 µM (inactive)
O=C(NCC(F)(F)F)Nc1nnc(C(F)(F)F)s1	-9.88% (inactive)	-2.8% (inactive)	-4.37% (inactive)	> 20.6 µM (inactive)
Fc1ccccc1/C=N/n1cnnc1	3.64% (inactive)	1.1% (inactive)	2.69% (inactive)	> 20.6 µM (inactive)
COc1ccc(C2/C(=C(/O)c3ccccc3)C(=O)C(=O)N2c2ncccn2)cc1OC (centres undefined)	-3.2% (inactive)	-4.09% (inactive)	-0.726% (inactive)	> 20.6 µM (inactive)
S=c1nc(-c2ccccc2)[nH]n1-c1ccccc1	21.6% (inactive)	5.29% (inactive)	-1.15% (inactive)	> 20.6 µM (inactive)

Compound	activity change, negative = inhibition [1]	activity change, negative = inhibition [2]	activity, negative = inhibition [3]	Potency [4]
COCCNC(=O)C(C#N)c1nc2ccccc2nc1N1CCN(Cc2ccc3c(c2)OCO3)CC1 (centres undefined)	-20.2% (inactive)	-26.8% (inactive)	4.46% (inactive)	> 20.6 µM (inactive)
CC(C)(C)NC(=O)CSc1nsc(SCC(=O)NC(C)(C)C)c1C#N	-5.49% (inactive)	-10.2% (inactive)	3.19% (inactive)	> 20.6 µM (inactive)
C=C1C2(C(=O)Nc3nccs3)CCC(C2)C1(C)C (centres undefined)	-7.92% (inactive)	25.1% (inactive)	-0.516% (inactive)	> 20.6 µM (inactive)
CCc1[nH]c(=O)c(C#N)c2c1CSC(C)(C)C2	5.95% (inactive)	3.33% (inactive)	9.69% (inactive)	> 20.6 µM (inactive)
Cc1cc(C)n(-c2c(F)c(F)c(CN3CCCCC3)c(F)c2F)n1	-3.48% (inactive)	-27.9% (inactive)	5.23% (inactive)	> 20.6 µM (inactive)
COc1ccc(C2CC(C(F)(F)F)n3ncc(C(=O)NCC4CCCO4)c3N2)cc1OC (centres undefined)	-0.991% (inactive)	3.91% (inactive)	-0.435% (inactive)	> 20.6 µM (inactive)
N#CC1(c2ccccc2)CCC(=NO)CC1 (centres undefined)	-5.72% (inactive)	8.2% (inactive)	11.5% (inactive)	> 20.6 µM (inactive)
COc1cc(C2CC(C(F)(F)F)n3ncc(C(=O)O)c3N2)cc(OC)c1OC (centres undefined)	6.2% (inactive)	-3.76% (inactive)	7.46% (inactive)	> 20.6 µM (inactive)
CCCCn1c(C)cc2cc(O)ccc21	-15.1% (inactive)	-5.83% (inactive)	-8.99% (inactive)	> 20.6 µM (inactive)
O=C1CC(c2ccccc2)n2nc(N3C(=O)c4ccccc4C3=O)nc2N1 (centres undefined)	0.103% (inactive)	-10.6% (inactive)	-7.82% (inactive)	> 20.6 µM (inactive)
Nc1nnc(CSCc2ccc(F)cc2)s1	8.86% (inactive)	-1.8% (inactive)	-2.21% (inactive)	> 20.6 µM (inactive)
Cc1nnc2n(C3CCCCC3)c(=O)c3c4c(sc3n12)COC(C)(C)C4	4.48% (inactive)	5.64% (inactive)	0.172% (inactive)	> 20.6 µM (inactive)
Nc1ncnc2nc(SCc3ccccc3)[nH]c12	-9.21% (inactive)	-4.19% (inactive)	-9.74% (inactive)	> 20.6 µM (inactive)
CNC(=O)c1cc2ccccc2o1	8.83% (inactive)	-13.4% (inactive)	2.75% (inactive)	> 20.6 µM (inactive)
CCc1nc(NCCN2CCOCC2)c(C#N)c2c1CCCC2	-11.1% (inactive)	-20.4% (inactive)	6.43% (inactive)	> 20.6 µM (inactive)
Cc1cc(=O)oc(C)c1C(=O)NC1CC(C)(C)NC(C)(C)C1	-2.44% (inactive)	-3.93% (inactive)	0.837% (inactive)	> 20.6 µM (inactive)
CN(C)S(=O)(=O)Nc1ccc(NS(=O)(=O)N(C)C)c(S(=O)(=O)c2ccccc2)c1	-9.87% (inactive)	-5.57% (inactive)	21.4% (inactive)	> 20.6 µM (inactive)
CN=c1sc2ccccc2n1CC(O)COc1ccccc1 (centres undefined)	-17.6% (inactive)	-17.8% (inactive)	-0.403% (inactive)	> 20.6 µM (inactive)
N#C/C(=C\c1c(N2CCC(C(N)=O)CC2)nc2ccccn2c1=O)S(=O)(=O)c1ccccc1	-8.19% (inactive)	29.6% (inactive)	-1.65% (inactive)	> 20.6 µM (inactive)
COC(=O)C1=C(C)N=C2SC(C)C(=O)N2C1c1ccc(C(=O)OC)cc1 (centres undefined)	-9.79% (inactive)	-6.71% (inactive)	-11.1% (inactive)	> 20.6 µM (inactive)
NC(=O)/C(=N\O)c1ccccc1	-4.98% (inactive)	15.2% (inactive)	-0.233% (inactive)	> 20.6 µM (inactive)
Clc1ccc(-n2ncc3c(NCCCn4ccnc4)ncnc32)cc1	-4.22% (inactive)	-6.43% (inactive)	-0.823% (inactive)	> 20.6 µM (inactive)
CC(C)Oc1ccc(/C(O)=C2/C(=O)C(=O)N(CCN3CCOCC3)C2c2ccccc2)cc1 (centres undefined)	-9.89% (inactive)	19.7% (inactive)	-0.677% (inactive)	> 20.6 µM (inactive)
